The text below walks through data of PubChem BioAssay (NCATS).

Results filed as inconclusive are left out. The source made the active and inactive calls. Calls come from the whole dose curve; as a rule, active = well fitted curve in the direction sought with a large enough effect; inconclusive = small, poorly fitted or top-dose-only effect, or another doubt; inactive = no such curve, though single readings can be large; an effect the other way counts as inactive or inconclusive.

Assay [1] in a line: qHTS of pediatric cancer cell lines to identify multiple opportunities for drug repurposing: Primary screen for TC32 cells (AID 1347089). Note: nearly all actives have a fitted effect of over 60% in size. The method, boiled down: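 TC32 cells, 500-1,000/well in growth medium, compound-treated 48 h at 37 °C; viability from CellTiter-Glo luminescence. Primary screen: MIPE 11-point (0.78 nM–46 µM final), NPC 8-point (0.59 nM–46 µM final); confirmatory at 11-point dilutions.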

Assay [2] in a line: qHTS of pediatric cancer cell lines to identify multiple opportunities for drug repurposing: Primary screen for A673 cells (AID 1347092). Note: nearly all actives have a fitted effect of over 45% in size. In outline: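 A673 cells (500-1,000 cells/well) were treated 48 hours at 37 degrees C with compounds at 11-point (0.78 nM to 46 µM) or 8-point (0.59 nM to 46 µM) dilutions. Viability read by CellTiter-Glo luminescence; concentration-response curves fitted.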
For orientation: qHTS replaces the single test concentration by a dilution series.

A short description of assay [3]: qHTS of pediatric cancer cell lines to identify multiple opportunities for drug repurposing: Primary screen for U-2 OS cells (AID 1347096). Note: nearly all actives have a fitted effect of over 50% in size. In outline: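 Cells (500-1,000/well) rested 5 h, then received compounds for 48 h; metabolically active cells were measured by CellTiter-Glo luminescence. Final concentrations spanned up to 46 µM (MIPE, 11-point) or 0.59 nM-46 µM (NPC, 8-point) in primary screens, 11-point in follow-ups.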

Assay [4] can be described thus: qHTS of pediatric cancer cell lines to identify multiple opportunities for drug repurposing: Primary screen for BT-37 cells (AID 1347094). The method, boiled down: (§1)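 Following a 5-hour attachment period, cells at 500-1,000/well received compounds and were cultured for 48 hours. CellTiter-Glo was added and luminescence read to estimate viable, metabolically active cells.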

Assay [5] is described as follows: qHTS of pediatric cancer cell lines to identify multiple opportunities for drug repurposing: Primary screen for NB-EBc1 cells (AID 1347095). The method, boiled down:
as §1

A short description of assay [6]: qHTS of pediatric cancer cell lines to identify multiple opportunities for drug repurposing: Primary screen for DAOY cells (AID 1347090). Note: nearly all actives have a fitted effect of over 55% in size. In outline: (§2)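 Cell viability, CellTiter-Glo luminescence; 500-1,000 cells/well, 8- or 11-point titration, 48 h compound exposure at 37 degrees C, 5% CO2. Controls: DMSO neutral, bortezomib 2.3 µM final as positive.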
A short description of assay [7]: qHTS of pediatric cancer cell lines to identify multiple opportunities for drug repurposing: Primary screen for SJ-GBM2 cells (AID 1347091). The method, boiled down: as §2
The nature of assay [8]: qHTS of pediatric cancer cell lines to identify multiple opportunities for drug repurposing: Primary screen for SK-N-MC cells (AID 1347093). In outline:
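Metabolically active cells were quantified by ATP-dependent luminescence (CellTiter-Glo, 15 min at room temperature) following 48 h treatment. Cells had been plated at 500-1,000 per well and settled for 5 h beforehand.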
Potency is the fitted concentration of half-maximal effect.

Consider `O=C(Nc1cccc(Cl)c1)Nc1ncc(CCNc2ncnc3ccsc23)s1`, for which the Potency in assay [1] was 0.739 µM (active); in assay [2], 14.8 µM (active). The Potency result in assay [3] is “inactive”.

For `O=[N+]([O-])c1ccc(Nc2ccccc2-c2ccccc2)c2nonc12`, the Potency entry in assay [1], in assay [4] and in assay [3] was “inactive” throughout. The Potency in assay [5] is 23.5 µM (active).

Regarding `CC(=O)OCC(=O)[C@@]1(O)CC[C@H]2[C@@H]3CCC4=CC(=O)C=C[C@]4(C)[C@@H]3[C@@H](O)C[C@@]21C`, the Potency entry in assay [6], in assay [7], in assay [2], in assay [8], in assay [4] and in assay [5] was “inactive” throughout. Further, the Potency entry in assay [3] was “inactive”.

Turning to `COc1c(C)c2c(c(O)c1CC=C(C)CCC(=O)O)C(=O)OC2`, the Potency is 5.23 µM (active) in assay [1], 1.18 µM (active) in assay [8], 1.53 µM (active) in assay [4] and 0.743 µM (active) in assay [5].

Regarding `Cc1ccc(NC(=O)c2ccc(CN3CCN(C)CC3)cc2)cc1Nc1nc(-c2cccnc2)cs1`, the Potency entry in assay [1] and in assay [5] was “inactive” throughout. Also, in assay [4], the Potency was 24.3 µM (active).

Consider `Cc1nc(NC(=O)N2CCC[C@@H]2C(N)=O)sc1-c1csc(C(C)(C)C)n1`, for which the Potency in assay [6] was 14.8 µM (active); in assay [7] it was 4.18 µM (active); in assay [2] it was 2.96 µM (active); in assay [8], 0.235 µM (active); in assay [5] it was 4.69 µM (active).

Regarding `C[C@@H]1[C@H](C)CC[C@]2(C(=O)O)CC[C@]3(C)C(=CC[C@@H]4[C@@]5(C)CC[C@H](O)C(C)(C)[C@H]5CC[C@]43C)[C@@H]12`, the Potency in assay [1] is 19 µM (active); in assay [5], 13.6 µM (active). For the same compound, the Potency entry in assay [4] and in assay [3] was “inactive” throughout.

Turning to `O=C(Nc1ccccc1)Nc1ccc(-c2ccc(C(=O)[C@H]3CCC[C@H]3C(=O)O)cc2)cc1`, the Potency result in assay [1], in assay [5] and in assay [3] was “inactive” throughout. In assay [8], the Potency is 1.87 µM (active).

Take `N#CC(=C1Nc2ccccc2S1)c1ccnc(OCc2ccc(CN3CCOCC3)cc2)n1`: the Potency in assay [6] is 0.0093 µM (active); in assay [7], 3.32 µM (active); in assay [2], 0.0235 µM (active); in assay [8], 0.0053 µM (active); in assay [4], 0.306 µM (active); in assay [5], 0.526 µM (active).

With `C[C@@H](O)[C@H]1C(=O)N2C(C(=O)OCOC(=O)C(C)(C)C)=C(SC3CN(C4=NCCS4)C3)[C@H](C)[C@H]12`, the Potency entry in assay [6], in assay [7], in assay [8], in assay [4], in assay [5] and in assay [3] was “inactive” each time.

For the compound `CCCCC[C@H](O)C=C[C@H]1[C@H](O)CC(=O)[C@H]1CC=CCCCC(=O)O`, the Potency result in assay [6], in assay [7], in assay [5] and in assay [3] was “inactive” in each case.

As for `CC1(COc2ccc3c(c2)ncn3-c2ccc3cccc(N4CCC(N)CC4)c3n2)COC1`, the Potency in assay [6] is 0.0469 µM (active); in assay [7], 5.26 µM (active); in assay [4] it was 0.001 µM (active); in assay [5], 0.001 µM (active); in assay [3], 29.6 µM (active).

In the case of `CCN(CCO)CCCOc1ccc2c(Nc3cc(CC(=O)Nc4cccc(F)c4)[nH]n3)ncnc2c1`, the Potency entry in assay [6] and in assay [3] was “inactive” throughout. The Potency in assay [7] is 0.166 µM (active); in assay [8] it was 0.209 µM (active).

As to `Nc1ccc(-c2ccc3ncc4ccc(=O)n(-c5cccc(C(F)(F)F)c5)c4c3c2)cn1`, the Potency in assay [6] was 0.0074 µM (active); in assay [7] it was 0.003 µM (active); in assay [2], 0.003 µM (active); in assay [4], 0.0109 µM (active); in assay [5], 0.0118 µM (active); in assay [3] it was 1.48 µM (active).

As to `COc1ccc(CCN(C)CCCOc2ccc(S(=O)(=O)c3[nH]c4ccccc4c3C(C)C)cc2)cc1OC`, the Potency entry in assay [6] and in assay [3] was “inactive” throughout. The Potency in assay [4] was 19.3 µM (active); in assay [5], 20.9 µM (active).

With `CC[C@H](C)C(=O)O[C@H]1C[C@H](O)C=C2C=C[C@H](C)[C@H](CC[C@@H](O)C[C@@H](O)CC(=O)O)[C@H]21`, the Potency result in assay [7], in assay [2], in assay [8], in assay [4], in assay [5] and in assay [3] was “inactive” in each case.

For `N#Cc1ccc(Oc2ccc3c(c2)COB3O)cc1`, the Potency entry in assay [6], in assay [2] and in assay [3] was “inactive” each time. In assay [8], the Potency is 14.8 µM (active).

Consider `CC(C)n1c(C=C[C@H](O)C[C@H](O)CC(=O)O)c(-c2ccc(F)cc2)c2ccccc21`, for which the Potency in assay [6] was 1.87 µM (active); in assay [7] it was 9.35 µM (active); in assay [8], 11.8 µM (active); in assay [4] it was 19.3 µM (active); in assay [3], 14.8 µM (active).

For the compound `CC1CNc2c(cccc2S(=O)(=O)N[C@@H](CCCN=C(N)N)C(=O)N2CC[C@@H](C)C[C@@H]2C(=O)O)C1` (stereo not given in full), the Potency is 18.7 µM (active) in assay [7]; 5.9 µM (active) in assay [2]; 6.62 µM (active) in assay [8]; 10.9 µM (active) in assay [4]; 6.62 µM (active) in assay [5]. Moreover, the Potency entry in assay [3] was “inactive”.

Consider `C=CC[N+]1([C@H]2C[C@H]3[C@@H]4CC[C@H]5C[C@H](O)[C@@H](N6CCOCC6)C[C@]5(C)[C@@H]4CC[C@]3(C)[C@H]2OC(C)=O)CCCC1`, for which the Potency result in assay [6], in assay [7], in assay [8], in assay [4], in assay [5] and in assay [3] was “inactive” in each case.

`Cc1nc(C(=O)NCC(=O)O)c(O)c2ccc(Oc3ccccc3)cc12`: the Potency entry in assay [6], in assay [7], in assay [2], in assay [4] and in assay [3] was “inactive” in each case.

For the compound `CCCCCCOC(=O)N=C(N)c1ccc(NCc2nc3cc(C(=O)N(CCC(=O)OCC)c4ccccn4)ccc3n2C)cc1`, the Potency result in assay [6] and in assay [3] was “inactive” each time. Besides, the Potency in assay [7] was 18.7 µM (active); in assay [2] it was 14.8 µM (active); in assay [8] it was 29.6 µM (active).

`Nc1ncnc2c1ncn2[C@@H]1O[C@H](CO)[C@@H](O)[C@@H]1O`: the Potency in assay [7] was 2.35 µM (active); in assay [2] it was 0.935 µM (active); in assay [8] it was 0.833 µM (active); in assay [4], 5.44 µM (active); in assay [3], 14.8 µM (active).

Regarding `O=C(NCCCCN1CCOCC1)c1cc2ccccc2o1`, the Potency entry in assay [6], in assay [7], in assay [4], in assay [5] and in assay [3] was “inactive” throughout.

Regarding `CC1=C(CC(=O)O)c2cc(F)ccc2C1=Cc1ccc(S(C)=O)cc1` (stereo not given), the Potency is 3.72 µM (active) in assay [6], 1.48 µM (active) in assay [2] and 18.7 µM (active) in assay [5]. Also, the Potency entry in assay [7] and in assay [3] was “inactive” in each case.

As for `CCOC(=O)[C@H]1O[C@H]1C(=O)N[C@@H](CC(C)C)C(=O)NCCC(C)C`, the Potency entry in assay [6], in assay [7], in assay [4], in assay [5] and in assay [3] was “inactive” throughout. Further, the Potency in assay [2] was 18.7 µM (active).

In the case of `C=CC(=O)Nc1cccc(Sc2nc(Nc3ccc(N4CCN(C)CC4)cc3)ncc2Cl)c1`, the Potency in assay [6] was 2.35 µM (active); in assay [2] it was 1.48 µM (active); in assay [8], 2.64 µM (active); in assay [5], 9.35 µM (active).

On to `COC(=O)Nc1ccc(-c2nc(N3CCOCC3)c3cnn(C4CCN(C(=O)OC)CC4)c3n2)cc1`, for which the Potency was 1.87 µM (active) in assay [6]; 4.69 µM (active) in assay [7]; 0.59 µM (active) in assay [2]; 0.122 µM (active) in assay [4]; 0.0083 µM (active) in assay [5].

In the case of `Cc1ccccc1C(=O)c1ccc(Nc2ccc(Br)cc2N)cc1Cl`, the results for the Potency in assay [7], in assay [2] and in assay [8] were 23.5 µM (active), 18.7 µM (active) and 16.6 µM (active), respectively.

On to `O=c1[nH]c(=O)n([C@H]2C[C@@H](O)[C@@H](CO)O2)cc1I`, for which the Potency entry in assay [7], in assay [2], in assay [8], in assay [4], in assay [5] and in assay [3] was “inactive” in each case.
